Test results taken from the supplement of paper PMC10477191.
± gives the standard deviation of the averaged measurements.

test system: Drosophila ezoana antennal basiconic sensillum ab2; test: odor-evoked OSN spike response (post minus pre-stimulus); higher = stronger neuronal excitation; details: odor dilution: 10^-4
Protocol: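 Single sensillum recordings from antennal basiconic sensilla of D. ezoana. A 500 ms pulse of odorant (10^-4 in mineral oil or DMSO) was delivered; the response is the change in action potential frequency between the 1 s pre- and post-stimulus windows (spikes/s).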

Structure (SMILES) | odor-evoked OSN spike response [spikes/s]
CC(C)=O [acetone] | 73.7 ± 37
